PubChem BioAssay (NCI)
About 83,000 compounds went through this panel and 20% of them were active in at least one assay; those are over-represented in the sample as a whole.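 Each cell line was grown in a 96-well plate and treated with one concentration of compound for 48 hours. Values below 10 were considered active.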 Activity calls are given as the source filed them.

Assays:
Assay in all cases: NCI-60 one-dose screen, 48 h (100 = growth as untreated, 0 = no growth, -100 = all killed)
Conditions in all cases: 10 µM unless noted
[1] = tested on: SR leukemia
[2] = tested on: RPMI-8226 leukemia
[3] = tested on: OVCAR-8 ovarian
[4] = tested on: OVCAR-5 ovarian
[5] = tested on: OVCAR-4 ovarian
[6] = tested on: SK-OV-3 ovarian
[7] = tested on: IGROV1 ovarian
[8] = tested on: OVCAR-3 ovarian
[9] = tested on: HS 578T breast
[10] = tested on: NCI/ADR-RES ovarian

Measured: growth

CCNC(=O)Oc1ccc(/C(=C(/C)c2ccccc2)c2ccc(OCCN3CCCCCC3)cc2)cc1
inactive: [4] 35.1% | [5] 36.4% | [6] 51.8% | [7] 32.9% | [10] 24.4%
active: [1] 0.632% | [2] -32.8% | [3] 7.06% | [8] 6.04% | [9] -12.8%

COc1ccc(/C=C(/C)c2ccc3ccc(OC)cc3[o+]2)c(O)c1
inactive: [1] 14.9% | [2] 58.4% | [3] 80.5% | [4] 98.5% | [5] 84.5% | [6] 98.6% | [7] 58% | [8] 35.1% | [9] 98.7% | [10] 45.3%

O=C(Nc1ccc(F)c(F)c1)c1cc(-c2ccc(F)cc2F)ccc1O
active: [2] -11.4% | [3] 9.13% | [6] 6.7% | [8] 7.32% | [9] -0.443% | [10] 2.02%
inactive: [1] 32.8% | [4] 12.1% | [5] 10% | [7] 14.9%

O=S(=O)(Nc1cccc2ccccc12)c1ccc(-c2cnc(C3CC3)o2)cc1
active: [8] 7.12% | [10] 7.22%
inactive: [1] 21.2% | [2] 14.4% | [3] 28.5% | [4] 42.6% | [5] 64.1% | [6] 71.3% | [7] 23.4% | [9] 39.1%

N#Cc1c(-c2cccs2)cc(-c2cnccn2)nc1SCC(=O)Nc1ccc(Br)cc1
inactive: [1] 79.5% | [2] 99.5% | [3] 94.6% | [4] 86.7% | [5] 73.8% | [6] 97.6% | [7] 64.8% | [8] 96.3% | [9] 68.6% | [10] 85.8%

CC1(C)[C@@H](O)CC[C@]2(C)[C@H]3CC[C@@H]4[C@H]5[C@H](C(=O)/C=C\c6ccc([N+](=O)[O-])cc6)CC[C@]5(O)CC[C@@]4(C)[C@]3(C)CC[C@@H]12
inactive: [2] 11.7% | [3] 76.8% | [4] 92% | [5] 41.1% | [6] 107% | [7] 56.6% | [8] 43.2% | [9] 59.9% | [10] 64%
active: [1] 1.04%

O=C1CCC(N2C(=O)c3ccc(NS(=O)(=O)c4ccccc4OC(F)(F)F)cc3C2=O)C(=O)N1 (stereo not given)
inactive: [1] 77.4% | [2] 61% | [3] 10.9% | [4] 85.3% | [5] 22.8% | [6] 82.3% | [7] 23.5% | [8] 86.2% | [9] 13.7% | [10] 19.7%

CCCCCCCn1cc2c(NCCc3ccccc3)ncnc2n1
inactive: [1] 85.4% | [2] 92.4% | [3] 99.9% | [4] 108% | [5] 101% | [6] 113% | [7] 97.5% | [8] 121% | [9] 88.5% | [10] 98.7%

CC(Nc1c(C#N)cnc2ccc(-c3cnc(N)nc3)cc12)c1ccccc1 (stereo not given)
inactive: [1] 14% | [3] 21.3% | [4] 23.5% | [5] 16.5% | [8] 15.3% | [10] 19.3%
active: [2] -11% | [6] -0.597% | [7] -16% | [9] -22.5%

COc1ccc(COc2ccc(/C=C3\C(=O)Nc4ccccc43)cc2OC)cc1
inactive: [1] 102% | [2] 104% | [3] 101% | [4] 99.9% | [5] 99.8% | [6] 119% | [7] 107% | [8] 115% | [9] 105% | [10] 106%

COc1ccc(C2CC(c3cccc(Nc4nc(Cl)nc5cc(OC)c(OC)cc45)c3)=Nc3c(N)nc(N)nc3N2)cc1 (stereo not given)
inactive: [2] 38.4% | [3] 70.1% | [4] 111% | [5] 96.6% | [6] 121% | [7] 92.5% | [8] 75.3% | [9] 94.4% | [10] 92.3%
active: [1] 3.81%

CCCCCc1ccc(S(=O)(=O)Nc2cccc(-c3csc(NCCN4CCN(C)CC4)n3)c2)cc1
active: [1] -6.54% | [2] -21.4%
inactive: [3] 94.2% | [4] 94.1% | [5] 84.5% | [6] 92.4% | [7] 79.9% | [8] 68.1% | [9] 87% | [10] 85.7%

COc1cccc(/C=C(/C)c2ccc3cccc(OC)c3[o+]2)c1O
inactive: [1] 92.1% | [2] 93.1% | [3] 100% | [4] 104% | [5] 98% | [6] 107% | [7] 94.5% | [8] 114% | [9] 101% | [10] 107%

O=C(CCn1c[n+](CC(=O)c2ccc(-c3ccccc3)cc2)c2ccccc21)Nc1cccc2cccnc12
inactive: [3] 52.5% | [4] 81.9% | [5] 24.8% | [6] 74.9% | [7] 10.5% | [8] 28.5% | [9] 62.8% | [10] 99.1%
active: [1] 9.22% | [2] 3.25%

COc1cc(/C=N/NC(=O)c2cn(C3CC3)c3c(OC)c(N4CC5CCCNC5C4)c(F)cc3c2=O)ccc1O (stereo not given)
active: [1] -13.4% | [2] -25% | [5] -52.8% | [8] -73%
inactive: [3] 74.2% | [4] 38.4% | [6] 119% | [7] 16.4% | [9] 107% | [10] 98.5%

Nc1nc(N)c2c(n1)NC(c1ccc(Cl)cc1)CC(c1ccc(Nc3nc(NCCO)nc(N4CCOCC4)n3)cc1)=N2 (stereo not given)
active: [1] 8.95%
inactive: [2] 38.9% | [3] 72% | [4] 96.7% | [5] 93.8% | [6] 103% | [7] 78.8% | [8] 73.2% | [9] 65.9% | [10] 97.3%

CS(=O)(=O)Nc1cc(-c2ccc3ncc(C#N)c(N[C@H](CO)c4ccccc4)c3c2)cnc1Cl
inactive: [1] 20.7% | [2] 64.2% | [3] 56.2% | [4] 74.1% | [5] 54% | [6] 81.1% | [8] 24% | [9] 13.7% | [10] 97.8%
active: [7] 3.75%

NC(N)=Nc1ccc(Oc2cccc(NC(N)=Nc3ccc(Cl)c(C(F)(F)F)c3)c2)cn1
active: [1] -16.4% | [7] -19.7% | [8] 3.55%
inactive: [2] 27.9% | [3] 53.5% | [4] 41.8% | [5] 52.7% | [6] 48.3% | [9] 33.2% | [10] 95.4%

CC(C)(C)c1ccc(C(=O)Nc2nc3ccc(O)cc3s2)cc1
inactive: [1] 24.7% | [2] 22.1% | [3] 30.6% | [4] 69.6% | [5] 46.3% | [6] 78.6% | [7] 47.7% | [8] 57.6% | [9] 77.3% | [10] 40.9%

C#C[C@]1(O)CC[C@H]2[C@@H]3CC=C4c5sc(-c6cccc(O)c6)nc5CC[C@]4(C)[C@H]3CC[C@@]21C
active: [1] 4.31% | [2] -33% | [3] 9.55% | [4] -35% | [5] -47.4% | [6] -18.2% | [7] -3.36% | [8] -65.3% | [9] -37.7% | [10] -12.5%

C[C@H]1c2[nH]c3ccccc3c2C[C@H]2C(=O)N(CCCCCCC(=O)NO)CC(=O)N21
inactive: [1] 30.8% | [2] 73.8% | [3] 64.5% | [4] 80.7% | [5] 97.1% | [6] 101% | [7] 93% | [8] 79.9% | [9] 66.7% | [10] 106%

COc1cc2nc(Cl)nc(Nc3cccc(C4=Nc5c(N)nc(N)nc5NC(c5ccc6c(c5)OCO6)C4)c3)c2cc1OC (stereo not given)
inactive: [1] 10.3% | [2] 41.7% | [3] 68.2% | [4] 112% | [5] 97% | [6] 112% | [7] 77.6% | [8] 63.5% | [9] 82.7% | [10] 93.1%

Nn1c(N/N=C/c2nc3ccccc3s2)n[nH]c1=S
inactive: [1] 108% | [2] 105% | [3] 107% | [4] 103% | [5] 85.8% | [6] 118% | [7] 82.2% | [8] 118% | [9] 110% | [10] 118%

NC(N)=Nc1ccc(Oc2cccc(Oc3ccc(Cl)c(C(F)(F)F)c3)c2)cn1
active: [1] -58.9% | [2] -49.5% | [3] -50.8% | [4] -74.5% | [5] -76.8% | [7] -81.7% | [8] -95% | [10] -6.8%
inactive: [6] 75.8% | [9] 79.8%

Cn1ccnc1C(=O)/C=C/c1ccc(CNC(=O)c2c(F)c(F)c(F)c(F)c2F)cc1
active: [2] 9.9%
inactive: [1] 12.8% | [3] 90.1% | [4] 94.9% | [5] 95.4% | [6] 105% | [7] 31.7% | [8] 14.8% | [9] 86.9% | [10] 49.1%

O=C(/C=C/c1ccc(F)cc1)c1ccc(O)cc1
inactive: [1] 24.4% | [2] 23.9% | [3] 98.4% | [4] 103% | [5] 106% | [6] 110% | [7] 114% | [8] 83.6% | [9] 107% | [10] 106%

Nc1ncc(-c2ccc3ncnc(N4CCc5cc(F)c(Cl)cc54)c3c2)cn1
active: [2] -14.7% | [7] -11.2% | [9] -12.8%
inactive: [1] 18% | [3] 33.5% | [4] 19.8% | [5] 31.7% | [6] 20.5% | [8] 13.5% | [10] 38.4%
